{"source": "PubChem BioAssay (EPA / NIEHS)", "note": "Records with an inconclusive call do not appear. Some structures have more than one record in an assay (separate samples or runs), and their calls can disagree. Activity calls are given as the source filed them. Rule for the calls: active = hit-call score of the fitted dose curve at least 0.9, where 1 is the maximum; inconclusive = response in the unintended direction; inactive = score below 0.9.", "data": [{"test": "ATG_XTT_Cytotoxicity: Cytotoxicity Assessment in the Attagene TRANS-FACTORIAL HepG2 Assay (AID 2283584);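 for AC50: cells exposed to compound for 24 h before reading; active means loss of viability signal versus DMSO baseline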", "method": "ATG_XTT_Cytotoxicity is a cell-based, single-readout assay that uses HepG2, a human liver cell line, with measurements taken at 24 hours after chemical dosing in a 24-well plate.ATG_XTT_Cytotoxicity is one of one assay component(s) measured or calculated from the ATG_XTT_Cytotoxicity assay. It is designed to make measurements of cell number, a form of viability reporter, as detected with […] signals by XTT cytotoxicity assay technology.Data from the assay component ATG_XTT_Cytotoxicity was analyzed into 1 assay endpoint. This assay endpoint, ATG_XTT_Cytotoxicity, was analyzed in the positive analysis fitting direction relative to DMSO as the negative control and baseline of activity. Using a type of viability reporter, loss-of-signal activity can be used to understand changes in the viability. Furthermore, this assay endpoint can be referred to as a primary readout, because the performed assay has only produced 1 assay endpoint. To generalize the intended target to other relatable targets, this assay endpoint is annotated to the cell cycle intended target family, where the subfamily is cytotoxicity.\nHuman liver HepG2 cells are transiently transfected with multiple reporter transcription units (MRTUs) in 6-well plates using FuGene 6 reagent (Roche; 3 ml FuGene/1 mg DNA). The MRTU constructs are regulated by a cis-regulating element (promoter). […] A major difference between the CIS and TRANS system is that in CIS activities of endogenous TFs are measured, whereas the TRANS assay evaluates changes in activities of exogenous, chimeric NR-Gal4 proteins. […] At the end of 24 hour incubation, total RNA was isolated using TriZol reagent (Invitrogen). The isolated RNA is then reverse-transcribed using oligo(dT) primer and Mo-MLV reverse transcriptase (Invitrogen) with DNAse I (Ambion) treatment for 30 min. The one-tenth of the produced cDNA was amplified by PCR using Taq DNA polymerase (Invitrogen) and two reporter sequence-specific primers. The PCR products were fluorescently labeled by primer extension with 6-arboxyfluorescein (6-FAM) 5'-labeled reporter sequence-specific primer (2 min at 95 C, 20 s at 68 C and 10 min at 72 C) and these products were digested with 5U of HpaI (New England Biolabs) for 2h at 37 C. The fragments were purified using Qiaquick PCR columns (Qiagen), analyzed on an ABI 3130xL genetic analyzer (Applied Biosystems) with peak positions identified by using a set of X-rhodamine (ROX)-labeled MapMarker1000 molecular weight standards (BioVentures). The raw capillary electrophoresis data was processed using Attagraph software (Attagene).", "values": [{"smiles": "C[N+](C)(C)CC1CO1", "note": "(stereo not given)", "outcome": "inactive"}, {"smiles": "Nc1ccc(Cl)cc1N", "outcome": "inactive"}, {"smiles": "[Cl-].[Cl-].[Hg+2]", "outcome": "inactive"}, {"smiles": "O=C(O)C1C2CCC(O2)C1C(=O)O", "note": "(stereo not given)", "outcome": "inactive"}, {"smiles": "CN(C)c1ccc(C(=O)c2ccc(N(C)C)cc2)cc1", "outcome": "inactive"}, {"smiles": "CCC(C)c1ccc(O)cc1", "note": "(stereo not given)", "outcome": "inactive"}, {"smiles": "Nc1ccc(Cc2ccc(N)cc2)cc1", "outcome": "inactive"}, {"smiles": "COC(=O)c1ccccc1N", "outcome": "inactive"}, {"smiles": "Nc1ccc(Oc2ccc(N)cc2)cc1", "outcome": "inactive"}, {"smiles": "CCCCOC(=O)c1ccccc1C(=O)OCc1ccccc1", "outcome": "inactive"}, {"smiles": "N#CC(Br)(Br)C(N)=O", "outcome": "inactive"}, {"smiles": "ClC1=C(Cl)[C@]2(Cl)[C@H]3[C@H]([C@@H]4C=C[C@H]3C4)[C@@]1(Cl)C2(Cl)Cl", "outcome": "inactive"}, {"smiles": "Cn1cc(-c2ccccc2)c(=O)c(-c2cccc(C(F)(F)F)c2)c1", "outcome": "inactive"}, {"smiles": "C1=Cc2cccc3cccc1c23", "outcome": "inactive"}, {"smiles": "CC(C)(C)OOC(=O)c1ccccc1", "outcome": "inactive"}, {"smiles": "CC(C)(C)OOC(C)(C)CCC(C)(C)OOC(C)(C)C", "outcome": "inactive"}, {"smiles": "O=C1CCCO1", "outcome": "inactive"}, {"smiles": "CCN(CC)N=O", "outcome": "inactive"}, {"smiles": "CCC[CH2][Sn]([Cl])([CH2]CCC)[CH2]CCC", "outcome": "inactive", "AC50": "1800 nM (active)"}, {"smiles": "[O-][Cl+]O", "outcome": "inactive"}, {"smiles": "CCCSC(=O)N(CCC)CCC", "outcome": "inactive"}, {"smiles": "ClCCOCCCl", "outcome": "inactive"}, {"smiles": "ClC1=C(Cl)C2(Cl)C3C(Cl)C=CC3C1(Cl)C2(Cl)Cl", "note": "(stereo not given)", "outcome": "inactive"}, {"smiles": "CN(C)C(=O)Nc1ccc(Cl)cc1", "outcome": "inactive"}, {"smiles": "Nc1ccc([N+](=O)[O-])cc1", "outcome": "inactive"}, {"smiles": "CCCCC(CC)COC(=O)c1ccc(C(=O)OCC(CC)CCCC)c(C(=O)OCC(CC)CCCC)c1", "note": "(stereo not given)", "outcome": "inactive"}, {"smiles": "CCCCCCCCOC(=O)c1ccc(C(=O)OCCCCCCCC)c(C(=O)OCCCCCCCC)c1", "outcome": "inactive"}, {"smiles": "O=P(OCCCl)(OCCCl)OCCCl", "outcome": "inactive"}, {"smiles": "Nc1cc(Cl)cc(C(=O)O)c1Cl", "outcome": "inactive"}, {"smiles": "CCCCCOC(=O)c1ccccc1C(=O)OCCCCC", "outcome": "inactive"}, {"smiles": "Cc1ccc([N+](=O)[O-])cc1", "outcome": "inactive"}, {"smiles": "Clc1ccc(C(c2ccc(Cl)cc2)C(Cl)(Cl)Cl)cc1", "outcome": "inactive"}, {"smiles": "CC(C)COC(=O)c1ccccc1C(=O)OCC(C)C", "outcome": "inactive"}, {"smiles": "OCCCBr", "outcome": "inactive"}, {"smiles": "CC(C)(C)C(O)(CCc1ccc(Cl)cc1)Cn1cncn1", "note": "(stereo not given)", "outcome": "inactive"}, {"smiles": "O=[N+]([O-])C(Br)(CO)CO", "outcome": "inactive"}, {"smiles": "Cc1cc(N=Nc2ccccc2C)ccc1N", "outcome": "inactive"}, {"smiles": "COC(=O)Nc1nc2ccccc2[nH]1", "outcome": "inactive"}, {"smiles": "OCCOCCO", "outcome": "inactive"}]}]}
